# Active and inactive are the calls of the source.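 Rule for the calls, unless noted: active = inhibition above 20% together with a positive visual image hit; inconclusive = visual image hit but inhibition not above 20%; inactive = no visual image hit.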
# What was measured:
# [1] = inhibitors of TNFa-induced NFkB p65 translocation, primary screen, imaging, HUVEC, MLSMR starter and 10KST1 sets (AID 438); details: HUVEC TNFa-induced p65 nuclear translocation; cell count: measured here: nuclei count (cytotoxicity indicator), at 2.08 µM; inhibition: at 2 µM, stronger effect = higher value, 0% TNFa-plus-vehicle, 100% no-TNFa wells;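 note: compound added about 3h40 before a 20 min TNFalpha stimulation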;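 for inhibition: signal is the nuclear over cytoplasmic p65 intensity ratio per well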
# [2] = inhibitors of mutant huntingtin aggregation, primary screen, imaging, exon1htt(103Q)mCFP cells, high-content imaging (AID 483;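 active = visual image review flags a hit and inhibition of aggregation exceeds 20%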;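 note: compound exposure lasted 3 days before fixation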;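 for nuclei count: percent of the per-plate median nuclei count of sample wells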); details: exon1htt(103Q)mCFP cell line, aggregate imaging, at 2 µM; inhibition of aggregation: stronger effect = higher value; nuclei count: measured here: cell count, toxicity
# [3] = inhibitors of E-selectin induction by TNFa, primary screen, imaging, HUVEC, immunofluorescence, MLSMR starter and 10KST1 sets (AID 487;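 active = visually confirmed hit in the image check and inhibition above 20%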;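 for inhibition: signal is fraction of cell area covered by stained E-selectin grains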;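 for nuclei count: 100% = median nuclei count of all wells on the same plate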); details: HUVEC TNFalpha-induced E-selectin immunofluorescence imaging, at 2 µM; inhibition: stronger effect = higher value; nuclei count: measured here: cell number, toxicity
# [4] = target: Voltage-gated potassium channel subunit beta-2 (Rattus norvegicus) (UniProt P62483); assay: KvBeta enzyme negative modulators, primary screen, biochemical, NADPH fluorescence (AID 622;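 active = fluorescence slope higher than the sample average by over 3 SD, cut at about -0.22 in these data, passing the limit was not always enough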;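 note: slope of raw intensity against log time taken from 70 to 1610 s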); details: recombinant KvBeta, 4-cyanobenzaldehyde reduction, at 10 µM, stronger effect = higher value
# Sequence of Voltage-gated potassium channel subunit beta-2 (Rattus norvegicus) (P62483 whole entry, looked up): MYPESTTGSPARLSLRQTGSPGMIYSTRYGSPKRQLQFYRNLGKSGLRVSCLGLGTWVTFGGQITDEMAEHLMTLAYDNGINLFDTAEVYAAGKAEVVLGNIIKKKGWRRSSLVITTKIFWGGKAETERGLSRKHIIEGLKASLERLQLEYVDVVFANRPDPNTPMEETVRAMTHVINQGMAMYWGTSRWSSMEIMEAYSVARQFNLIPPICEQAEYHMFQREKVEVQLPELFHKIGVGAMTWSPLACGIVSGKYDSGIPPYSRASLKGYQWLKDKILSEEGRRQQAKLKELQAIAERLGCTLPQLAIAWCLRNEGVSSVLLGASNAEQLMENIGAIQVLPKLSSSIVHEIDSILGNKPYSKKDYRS
# [5] = target: Voltage-gated potassium channel subunit beta-2 (Rattus norvegicus) (UniProt P62483); assay: KvBeta positive modulators, primary screen, biochemical, NADPH fluorescence (AID 623;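 active = NADPH fluorescence slope more negative than the mean of all samples by about 3 SD, 99.7% confidence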;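 note: fluorescence intensity change per second fitted from 20 to 320 s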); details: Recombinant KvBeta, NADPH fluorescence decrease slope, 10 min; at 10 µM; stronger effect = lower value
# [6] = target: Alpha-2C adrenergic receptor (Homo sapiens) (UniProt P18825); assay: modulators of alpha2C/GIRK thallium flux, primary screen, cell-based, HEK293 alpha2C/GIRK1/2 (AID 624;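 active = fluorescence slope after compound addition differing from the mean of all screened samples at 99.7% confidence, in either direction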;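 note: slope of fluorescence ratio to pre-addition baseline per second over 15 to 24 s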); details: thallium flux BTC fluorescence, at 10 µM, actives lie on both sides
# Sequence of Alpha-2C adrenergic receptor (Homo sapiens) (P18825 whole entry, looked up): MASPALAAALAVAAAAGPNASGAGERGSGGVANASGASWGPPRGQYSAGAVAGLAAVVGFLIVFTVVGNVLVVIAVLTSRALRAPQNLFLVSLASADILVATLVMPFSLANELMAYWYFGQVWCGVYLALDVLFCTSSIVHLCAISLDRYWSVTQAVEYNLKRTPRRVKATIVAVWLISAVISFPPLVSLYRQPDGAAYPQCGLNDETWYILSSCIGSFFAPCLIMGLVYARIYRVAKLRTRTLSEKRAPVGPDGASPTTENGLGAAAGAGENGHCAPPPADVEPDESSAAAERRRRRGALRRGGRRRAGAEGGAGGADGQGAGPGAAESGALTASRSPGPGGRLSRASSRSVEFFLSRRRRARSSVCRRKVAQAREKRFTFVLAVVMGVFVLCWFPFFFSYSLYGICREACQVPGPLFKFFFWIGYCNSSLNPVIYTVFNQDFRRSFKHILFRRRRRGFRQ
# [7] = inhibitors of Sendai virus-induced IRF3 signaling, primary screen, TLR/RLR signaling modifier project, cell-based, Sendai virus stimulus, luciferase, 10K MLSCN set (AID 602276;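 active = inhibition at or above 50% at 10 µM; inactive = inhibition below 50%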;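 note: firefly luciferase from ISG56 promoter only with Renilla not read in this screen; 0% = Sendai virus plus DMSO and 100% = medium plus DMSO without virus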); details: HEK293 RL24 IRF3 luciferase reporter, at 10 µM, stronger effect = higher value
# [8] = inhibitors of poly I:C-induced TLR3 signaling, primary screen, cell-based, poly I:C stimulus, luciferase, 10K MLSCN set (AID 602277;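 active = inhibition of the reporter signal at or above 50%; inactive = inhibition below 50%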); details: HEK293-TLR3 RL24 IRF3 luciferase reporter, at 10 µM, stronger effect = higher value
Structure (SMILES),cell count [1],inhibition [1],inhibition of aggregation [2],nuclei count [2] [%],inhibition [3],nuclei count [3] [%],fluorescence slope [4],NADPH fluorescence slope [5],slope [6],inhibition [7],inhibition [8]
CCOc1ccccc1C1CC(c2ccc(Br)cc2)Nc2nc(N)nn21 (centres undefined),593,6.9% (inactive),19.2% (inactive),94.5,-14.1% (inactive),107,-0.512 (inactive),-4.3e-05 (inactive),0.0067 (inactive),18.7% (inactive),33.7% (inactive)
Cc1cc(N)n2nc(-c3ccccc3)cc2n1,492,1.2% (inactive),0% (inactive),98.3,-15.5% (inactive),110,-0.421 (inactive),-8.6e-05 (inactive),0.00566 (inactive),-31.2% (inactive),-74.6% (inactive)
c1cc(C(c2nnnn2C2CCCC2)N2CCOCC2)ccn1 (centres undefined),392,-7.3% (inactive),27.3% (inactive),78.3,38.6% (inactive),97.3,-0.522 (inactive),2.4e-05 (inactive),0.00524 (inactive),18.3% (inactive),21.2% (inactive)
CC1=C/C(=C/N(C)c2ccccc2)C(=O)S1,582,-3.5% (inactive),-10.1% (inactive),97.7,31.4% (inactive),88.1,-0.61 (inactive),1.5e-05 (inactive),0.0049 (inactive),-17.2% (inactive),-17% (inactive)
CN1C(=S)SC(C)(NO)C1(C)C (centres undefined),446,6.5% (inactive),7.3% (inactive),78.4,2.9% (inactive),107,-0.479 (inactive),-0.000139 (active),0.00444 (inactive),15.4% (inactive),16% (inactive)
Cc1cc(NC(=O)C23CCC(C)(C(=O)O2)C3(C)C)no1 (centres undefined),406,4% (inactive),14.4% (inactive),80.2,-22.3% (inactive),111,-0.612 (inactive),-1.5e-06 (inactive),0.00569 (inactive),4.18% (inactive),10.3% (inactive)
COCCNC(=O)C(C)N(c1ccc(Oc2ccccc2)cc1)S(C)(=O)=O (centres undefined),333,2.5% (inactive),-15.1% (inactive),98.6,-21.7% (inactive),111,-0.445 (inactive),-6.4e-05 (inactive),0.00568 (inactive),14.7% (inactive),23.7% (inactive)
CCc1cccc(NC(=O)CN(C)S(=O)(=O)c2cccc3nsnc23)c1,337,-6.3% (inactive),7.8% (inactive),94,-68.8% (inactive),120,-0.35 (inactive),-6.7e-05 (inactive),0.0056 (inactive),10.2% (inactive),8.03% (inactive)
CN(C)S(=O)(=O)c1ccc(C(=O)N2CCCC2c2nc3ccccc3s2)cc1 (centres undefined),475,-9.4% (inactive),4% (inactive),97.5,-82.5% (inactive),102,-0.524 (inactive),1.6e-05 (inactive),0.0053 (inactive),-17.9% (inactive),-7.19% (inactive)
CC(C)N(O)C(=O)NC(C)(C)C,496,9.4% (inactive),-1.8% (inactive),106,42.3% (inactive),103,-0.494 (inactive),-2.2e-05 (inactive),0.00463 (inactive),17.4% (inactive),15% (inactive)
Nc1nnc(-c2cn(-c3ccccc3)nc2-c2ccccc2)o1,523,-12.5% (inactive),-7.1% (inactive),90.3,-16.3% (inactive),113,-0.481 (inactive),1.3e-05 (inactive),0.00498 (inactive),-22.2% (inactive),-23.6% (inactive)
CC1=C(C(=O)Nc2ccccc2C)C(c2ccc(C)o2)N2C(=O)CSC2=N1 (centres undefined),642,-16.7% (inactive),0% (inactive),106,-5.9% (inactive),95.6,-0.44 (inactive),-1.8e-05 (inactive),0.00436 (inactive),16.5% (inactive),21.5% (inactive)
CC(C)NC(=O)Nc1cccs1,708,3% (inactive),21.6% (inactive),104,-84.5% (inactive),105,-0.507 (inactive),-5.6e-05 (inactive),0.00565 (inactive),11.4% (inactive),4.68% (inactive)
Cc1ccc(-c2cn3cccnc3n2)cc1NC(=O)c1ccc(Br)o1,420,4.7% (inactive),30.5% (inactive),66.8,-274% (inactive),103,-0.0541 (active),1.6e-06 (inactive),0.00595 (inactive),-11.9% (inactive),-53% (inactive)

# Source: PubChem BioAssay
